Test results reported in PubChem BioAssay (NCATS).
Inconclusive results are not listed. Calls of active or inactive are those of the source. Unless noted, calls come from the whole dose curve; as a rule, active = well fitted curve in the direction sought with a large enough effect; inconclusive = small, poorly fitted or top-dose-only effect, or another doubt; inactive = no such curve, though single readings can be large; an effect the other way counts as inactive or inconclusive.

Key:
[1] = High-throughput drug toxicity screening in the BPDCN cell line Cal-1 (AID 1224825; call rule not given here); conditions: Cal-1 BPDCN cell viability, qHTS; at 45.8 µM (top of the series) unless noted
Method in brief: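 500 Cal-1 cells/well, RPMI + glutamine + 10% FBS (phenol red-free); cpd added by pin tool; 48 h, 37C, 5% CO2; CTG 15 min RT, lumi read. Normalised: DMSO 100%, bortezomib 9.2 uM 0%.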

[2] = qHTS assay for measurement of the activity of small molecule inhibitors on Zika virus induced Caspase-3 activity in human iPSC derived neural progenitor cells (hNPCs) (AID 1224857); note: % of control where 0% means no effect; nearly all actives have a fitted effect of over 65% in size
Method in brief: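 Percent inhibition of virus-induced caspase-3/7 luminescence (Caspase-Glo), scaled between uninfected cells and Zika-infected cells. hNPCs received compound 1 hr before ZIKV at 2 FFU/cell, with 6 hours infection at 37 C.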

[3] = qHTS assay for measurement of the activity of small molecule inhibitors on Zika virus induced Caspase-3 activity in human astrocytoma cells (AID 1224859);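 note: plate controls were ZIKV-infected untreated cells for no effect and uninfected cells for full effect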
Method in brief: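 Luminescent caspase-3/7 read-out (30 min reagent, room temperature) in human SNB-19 cells infected 6 h with ZIKV (2 FFU/cell) after 1 h compound pre-incubation; Data were normalised to uninfected and infected wells.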

[4] = qHTS Screen of the MIPE 4.0 Collection Against Ewings Sarcoma (RDES) (AID 1259252); note: nearly all actives have a fitted effect of over 35% in size; note: potency is the fitted concentration of half-maximal effect;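 for viability (percent of control): 100% = DMSO-treated cells and 0% = medium-only wells without cells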
Method in brief: (§1)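 Cells plated in serum-containing RPMI (5% FBS) and treated with compound dilutions for 48 h. Readout luminescent viability; normalization relied on vehicle (no inhibition) and media-only columns (full inhibition).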

[5] = qHTS Screen of the MIPE 4.0 Collection Against Ewings Sarcoma (TC71) (AID 1259253); note: nearly all actives have a fitted effect of over 40% in size; note: potency is the fitted concentration of half-maximal effect;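 for viability (% of DMSO): 100% = DMSO-treated cells and 0% = medium-only wells without cells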
Method in brief: as §1

[6] = qHTS Screen of the MIPE 4.0 Collection Against Ewings Sarcoma (EW8) (AID 1259255); note: nearly all actives have a fitted effect of over 35% in size; note: potency is the fitted concentration of half-maximal effect;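 for viability: 100% = DMSO-treated cells and 0% = medium-only wells without cells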
Method in brief: as §1

[7] = P-glycoprotein substrates identified in KB-8-5-11 adenocarcinoma cell line, qHTS therapeutic library screen (AID 1346987); note: nearly all actives have a fitted effect of over 65% in size; note: potency is the fitted concentration of half-maximal effect; for activity change, negative = cytotoxicity: % is set by controls: 0 for no effect and ±100 for the full control effect
Method in brief: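 Steps: plate 500 KB-8-5-11 cells/well in DMEM + 10% FCS (colchicine removed); pin compounds in dose-response; incubate 72 h, 37 degree C, 5% CO2; add CellTiter-Glo, 5 min; read luminescence.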

[8] = NS1 protein of Zika virus - qHTS assay to identify small molecule inhibitors in human HEK 293 cells (AID 1347053); note: nearly all actives have a fitted effect of over 55% in size; note: potency is the fitted concentration of half-maximal effect;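 for activity change, negative = inhibition: plate controls were infected untreated cells for no effect and uninfected cells for full effect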
Method in brief: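 Inhibition of NS1 expression was scored in HEK 293 cells given compound 1 h ahead of MR766 virus (MOI = 0.5). Following 24 h at 37 C, two anti-NS1 antibodies generated a TR-FRET signal, scaled between uninfected and infected controls.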

[9] = qHTS of pediatric cancer cell lines to identify multiple opportunities for drug repurposing: Primary screen for TC32 cells (AID 1347089); note: nearly all actives have a fitted effect of over 60% in size; note: potency is the fitted concentration of half-maximal effect; for activity change, negative = cytotoxic: % is set by controls: 0 for no effect and ±100 for the full control effect
Method in brief: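 qHTS, TC32, 48 h drug treatment, CellTiter-Glo luminescence as a proxy for metabolically active cells; primary top concentration 46 µM (MIPE 11-pt, NPC 8-pt); confirmatory 11-pt.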

[10] = qHTS of pediatric cancer cell lines to identify multiple opportunities for drug repurposing: Primary screen for SJ-GBM2 cells (AID 1347091); note: potency is the fitted concentration of half-maximal effect;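 for activity change, negative = cytotoxic: plate controls were DMSO neutral control for no effect and bortezomib for full effect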
Method in brief: (§2)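 Cell viability, CellTiter-Glo luminescence; 500-1,000 cells/well, 8- or 11-point titration, 48 h compound exposure at 37 degrees C, 5% CO2. Controls: DMSO neutral, bortezomib 2.3 µM final as positive.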

[11] = qHTS of pediatric cancer cell lines to identify multiple opportunities for drug repurposing: Primary screen for A673 cells (AID 1347092); note: nearly all actives have a fitted effect of over 45% in size; note: potency is the fitted concentration of half-maximal effect; for activity change, negative = cytotoxic: % is set by controls: 0 for no effect and ±100 for the full control effect
Method in brief: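 Luminescence from CellTiter-Glo, taken after 15 min at room temperature, served as the proxy for metabolically active cells following 48 h treatment. Both potency and efficacy were taken from curves fitted to the titration data.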

[12] = qHTS of pediatric cancer cell lines to identify multiple opportunities for drug repurposing: Primary screen for SK-N-MC cells (AID 1347093); note: potency is the fitted concentration of half-maximal effect;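 for activity change, negative = cytotoxic: plate controls were DMSO neutral control for no effect and bortezomib for full effect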
Method in brief: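 Metabolically active cells were quantified by ATP-dependent luminescence (CellTiter-Glo, 15 min at room temperature) following 48 h treatment. Cells had been plated at 500-1,000 per well and settled for 5 h beforehand.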

[13] = qHTS of pediatric cancer cell lines to identify multiple opportunities for drug repurposing: Primary screen for BT-37 cells (AID 1347094); note: potency is the fitted concentration of half-maximal effect;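 for activity change, negative = cytotoxic: plate controls were DMSO for no effect and bortezomib for full effect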
Method in brief: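 ATP-based luminescence (CellTiter-Glo) quantifies viability after a 48-hour exposure. Compounds are dosed across 8 or 11 final concentrations; DMSO and 2.3 µM bortezomib serve as controls.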

[14] = qHTS of pediatric cancer cell lines to identify multiple opportunities for drug repurposing: Primary screen for DAOY cells (AID 1347090); note: nearly all actives have a fitted effect of over 55% in size; note: potency is the fitted concentration of half-maximal effect;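 for activity change, negative = cytotoxic: plate controls were DMSO for no effect and bortezomib for full effect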
Method in brief: as §2

[15] = qHTS Screen of the MIPE 4.0 Collection Against Ewings Sarcoma (TC32) (AID 1259256); note: potency is the fitted concentration of half-maximal effect; nearly all actives have a fitted effect of over 45% in size
Method in brief: as §1

CC(=O)[C@]1(O)Cc2c(O)c3c(c(O)c2[C@@H](O[C@H]2C[C@H](N)[C@@H](O)[C@H](C)O2)C1)C(=O)c1ccccc1C3=O
4.63%: viability (% of control) [1]
active: Potency [4] 0.059 µM | Potency [5] 0.0372 µM | Potency [6] 0.0187 µM | Potency [7] 0.833 µM | Potency [8] 1.05 µM | Potency [9] 0.587 µM | Potency [10] 0.0833 µM | Potency [11] 0.148 µM | Potency [12] 0.118 µM | Potency [13] 0.193 µM
inactive: Potency [2] | Potency [3]

OCC(O)C(O)C(O)CO (configuration not stated)
66.8%: viability (% of control) [1]
inactive: Potency [2] | Potency [3] | Potency [4] | Potency [5] | Potency [6] | Potency [7] | Potency [8] | Potency [9] | Potency [14] | Potency [10] | Potency [11] | Potency [12] | Potency [13]

Nc1ncn([C@@H]2O[C@H](CO)[C@@H](O)[C@@H]2O)c(=O)n1
5.42%: viability (% of control) [1]
inactive: Potency [2] | Potency [3]
active: Potency [4] 6.62 µM | Potency [5] 4.18 µM | Potency [6] 7.43 µM | Potency [15] 4.69 µM | Potency [11] 4.69 µM | Potency [13] 10.9 µM

CC(C)(C)[C@H](NC(=O)c1ccc(N)c(Cl)c1)C(=O)N1CCC[C@@H]1C(=O)N[C@H](C#N)CC(=O)O
active: Potency [12] 0.235 µM
25% [at 3.51 µM]: viability (% of control) [1]
inactive: activity change, negative = inhibition [2] 12% [at 4.53 µM] | activity change, negative = inhibition [3] 53% [at 4.53 µM] | viability (percent of control) [4] 112% [at 3.51 µM] | viability (% of DMSO) [5] 134% [at 3.51 µM] | viability [6] 116% [at 3.51 µM] | activity change, negative = cytotoxicity [7] 2.87% [at 5.11 µM] | activity change, negative = inhibition [8] 0.927% [at 4.81 µM] | activity change, negative = cytotoxic [9] 10.4% [at 4.81 µM] | activity change, negative = cytotoxic [10] 0.43% [at 4.84 µM] | activity change, negative = cytotoxic [13] -11.4% [at 6.03 µM]

CCN(CC)CCCCNc1ncc2c(n1)N(C)C(=O)N(c1c(Cl)c(OC)cc(OC)c1Cl)C2
inactive: Potency [2] | Potency [3]
active: Potency [4] 20.9 µM | Potency [5] 20.9 µM | Potency [6] 18.7 µM | Potency [15] 20.9 µM | Potency [9] 23.4 µM | Potency [10] 14.8 µM | Potency [11] 18.7 µM | Potency [12] 13.2 µM
50.4%: viability (% of control) [1]

CNC(=O)c1ccc(Nc2cc(Nc3ccccc3S(=O)(=O)C(C)C)c3cc[nH]c3n2)nc1
active: Potency [4] 5.9 µM | Potency [5] 4.18 µM | Potency [6] 0.59 µM | Potency [15] 0.935 µM | Potency [9] 2.62 µM | Potency [14] 14.8 µM | Potency [10] 1.05 µM | Potency [11] 2.35 µM | Potency [12] 0.743 µM | Potency [13] 7.69 µM
3.36%: viability (% of control) [1]
inactive: Potency [2] | Potency [3]
